From PubChem
In the library only some 28% were active in any assay of this set; here they are far more common.
PLK1 PBD inh = Plk1 (human) PBD binding inhibition; P53350; Plk1 PBD phosphopeptide binding, fluorescence polarization; inhibition, %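 (tested at about 20 µM)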; 97,000 compounds, 0.13% hits; AID 693; in the data active means inhibition above about 34%, passing the limit was not always enough
CYP2C19 inhib = blocks human cytochrome P450 2C19; 96,000 compounds, 21% hits; CYP2C19 Supersomes, luciferin-H EGE luminescence, 30 min; inhibition, % at 5 µM; P33261; AID 778;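 active means CYP2C19 inhibition above a set limit at 5 µM in the primary screen, cut at about 50% in these data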
CYP2C19 activ = increases human CYP2C19 enzyme activity; activation factor at 5 µM; AID 1025; recombinant CYP2C19, luciferin-H EGE luminescence; stronger effect = higher value; 0 = fully inhibited enzyme, 1 = untreated enzyme; 96,000 tested, under 10 active;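 active means activation factor of at least 2 at 5 µM in the primary screen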
CYP2C9 inh = inhibitors of human CYP2C9; AID 777; 96,000 compounds, 20% hits; CYP2C9 Supersomes, luciferin-H conversion, luminescence; inhibition, % at 5 µM;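 active means blocking of liver enzyme CYP2C9 beyond about 50% at 5 µM, limit read from the data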
Target sequence (P11712 whole entry, looked up): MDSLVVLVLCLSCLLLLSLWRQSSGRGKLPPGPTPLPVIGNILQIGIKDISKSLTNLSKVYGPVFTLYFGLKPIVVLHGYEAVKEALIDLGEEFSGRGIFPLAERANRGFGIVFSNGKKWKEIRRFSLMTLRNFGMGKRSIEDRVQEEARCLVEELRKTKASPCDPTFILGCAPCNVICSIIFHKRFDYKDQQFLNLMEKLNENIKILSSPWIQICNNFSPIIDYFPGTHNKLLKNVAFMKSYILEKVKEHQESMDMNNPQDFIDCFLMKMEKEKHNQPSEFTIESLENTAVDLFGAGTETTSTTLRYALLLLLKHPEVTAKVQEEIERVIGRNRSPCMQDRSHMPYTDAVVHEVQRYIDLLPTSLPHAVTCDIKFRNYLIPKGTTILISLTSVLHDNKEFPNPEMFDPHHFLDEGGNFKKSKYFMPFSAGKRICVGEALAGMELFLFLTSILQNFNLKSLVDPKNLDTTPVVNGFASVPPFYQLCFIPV
CYP2C9 activ = CYP2C9 (human) activation | P11712 | recombinant CYP2C9, luciferin-H conversion, luminescence; stronger effect = higher value; factor 1 = untreated enzyme, 0 = blocked | activation factor at 5 µM | 96,000 compounds, 1.4% hits;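 active means activation factor of 2 or more for CYP2C9 at a 5 µM dose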
PLK1 inh = blocks human PLK1 kinase activity; P53350; recombinant PLK1 kinase, TR-FRET peptide phosphorylation; inhibition, % at 10 µM; 97,000 compounds, 0.53% hits; AID 619;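 active means inhibition of 50% or more in the single-concentration screen; inactive means inhibition below 50%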
Numbers stand for hits; n = inactive; x = no result given.

SMILES	PLK1 PBD inh	CYP2C19 inhib	CYP2C19 activ	CYP2C9 inh	CYP2C9 activ	PLK1 inh
COc1ccc(OC)c(S(=O)(=O)N2CCCCCC2)c1	x	n	n	n	n	x
COC(=O)C1=C(C)OC(N)=C(C#N)C1c1cc(OC)c(OCC(N)=O)cc1Cl (stereo not given)	n	n	n	n	n	n
C[C@@H](C(=O)NCc1ccccc1)N1C(=O)C2CC=CCC2C1=O (stereo not given in full)	n	n	n	n	n	n
O=C(O)CCCC(=O)NCc1ccccn1	n	n	n	n	n	n
CN(C(=O)COC(=O)c1ccc(Cl)cc1N)C1CCS(=O)(=O)C1 (stereo not given)	n	n	n	n	n	n
COc1ccccc1C(=O)NC(CCSC)C(=O)NCC(c1ccco1)N(C)C (stereo not given)	n	69	n	67	n	n
N#Cc1c(-c2ccccc2)c(-c2ccccc2)nn(CC(=O)NNC(=O)Nc2ccccc2)c1=O	n	n	n	53.0	n	n
CSc1nc(Oc2ccc3ccccc3c2)c2ccccc2n1	n	n	n	n	n	n
Cc1cc(C)c(C)c(OCC(=O)NCC2CCCO2)c1 (stereo not given)	n	63	n	n	n	n
CN1C(=O)/C(=C/c2cc(N=Nc3ccccc3)ccc2O)SC1=S	n	n	n	n	n	n
COc1cccc(C2=CC(c3ccccc3)n3nnnc3N2)c1 (stereo not given)	n	82	n	79	n	n
O=C1C(C=NCCCN2CCCC2=O)=C(O)c2ccccc21	n	n	n	n	n	n
C=CCC(NC(C)c1ccccc1)c1ccco1 (stereo not given)	n	n	n	n	n	n
Cc1ccc(S(=O)(=O)N2CCN(C(=O)CSc3nnnn3C)C2)cc1	n	n	n	n	n	n
O=c1c2ccccc2nc(SCc2nnc(-c3ccccc3)o2)n1-c1ccc(F)cc1F	n	77	n	99	n	n
c1ccc(COc2ccc(CNCc3cccs3)cc2)cc1	n	54.4	n	n	n	n
CC(C)(C)NC(=O)COC(=O)c1cc(F)c(F)cc1Cl	n	77	n	n	n	n
COc1ccccc1NC(=O)c1nc[nH]c1C(=O)Nc1ccccc1OC	n	n	n	n	n	n
Cc1ccc(C2CC(=O)N3CN(c4ccc(Br)cc4)CSC3=C2C#N)o1 (stereo not given)	n	90	n	98	n	n
CC(C)OC(=O)CSc1nnc(-c2ccc(C(C)(C)C)cc2)n1N	n	n	n	n	n	n
C=CCSC1=Nc2sccc2C2=NC(=O)CN12	n	n	n	n	n	n
O=C(Nc1ccc2c3c(cccc13)CC2)c1ccco1	n	n	n	n	2	n
COc1ccc(C2=CC(c3ccc(C)cc3)n3nnnc3N2)cc1 (stereo not given)	n	75	n	86	n	n
COc1ccc2[nH]cc(C(=O)CN3CCCCC3C)c2c1 (stereo not given)	n	n	n	n	n	n
CCN(CC)CCCCOc1ccccc1OC	n	n	n	n	n	n
SMILES	PLK1 PBD inh	CYP2C19 inhib	CYP2C19 activ	CYP2C9 inh	CYP2C9 activ	PLK1 inh
COc1ccc(S(=O)(=O)N(CC(=O)N2CCN(C)CC2)c2ccc(C)cc2)cc1OC	n	n	n	n	n	n
COc1ccccc1OCCn1c(CO)nc2ccccc21	n	55.8	n	n	n	n
CC(CC(=O)O)CC(=O)Nc1ccc(S(N)(=O)=O)cc1 (stereo not given)	n	n	n	n	n	n
O=C1CC(c2cccc(Cl)c2)Cc2nc(N3CCN(c4ccccc4)CC3)ncc21 (stereo not given)	n	n	n	n	n	n
O=C(Nc1ccccc1)N1CCN(c2ncccn2)CC1	n	78	n	52	n	n
O=S(=O)(N1CCCCC1)n1c(Cc2ccccc2)nc2ccccc21	n	85	n	68	n	n
O=C(COC(=O)c1ccccc1C(=O)N1CCN(c2ccc(F)cc2)CC1)NCc1ccccc1	n	82	n	86	n	n
Cc1ccc(NC(=O)c2cc([N+](=O)[O-])ccc2NCc2cccnc2)cc1	n	83	n	91	n	n
CSc1nsc(SCC(=O)Nc2ccc(C(C)=O)cc2)n1	n	n	n	57.4	n	n
CC(C)OC(=O)c1cn(-c2ccccc2)nc1-c1ccco1	n	n	n	n	n	n
O=C(NC1CCCCC1)N1CCN(c2ncccn2)CC1	n	60	n	n	n	n
c1ccc(-c2nnc(-c3ccco3)o2)cc1	n	50	n	n	n	n
CC1(C)CC(=O)C2=C(C1)OC(N)=C(C#N)C2C1C=CCCC1 (stereo not given)	n	n	n	60	n	n
COc1ccc(CCn2c(N)c(C(=O)NCc3ccco3)c3nc4ccccc4nc32)cc1OC	n	77	n	56	n	n
CCN(CC)CCNc1ccnc2cc(Cl)ccc12	n	n	n	n	n	n
CCOc1ccc(C(=O)NCc2ccncc2)cc1OCC	n	n	n	n	n	n
Cc1ccc2[nH]c(=O)c(C3C(C#N)=C(N)Oc4c3ccc3cccnc43)cc2c1 (stereo not given)	n	n	n	62	n	n
C/C(N)=C(/C#N)C(=O)COC(=O)CC12CC3CC(CC(C3)C1)C2	n	77.5	n	80.9	n	n
COc1ccc(NC(=O)C2CC2)cc1NS(=O)(=O)c1ccc(F)cc1	n	58.4	n	n	n	n
O=C(CN1C(=O)CC(c2ccco2)Sc2ccccc21)Nc1ccccc1F (stereo not given)	n	x	x	x	x	n
CCOCCCNC(=O)CNC(=S)N(Cc1ccccc1F)C1CCCCC1	n	n	n	n	n	n
O=C(COc1ccccc1Cl)Nc1cnn(Cc2ccccc2)c1	n	n	n	n	n	n
COc1cc(/C=N/c2oc(-c3ccccc3)cc2C#N)ccc1O	n	n	n	n	n	n
COc1ccc(S(=O)(=O)Nc2ccccc2C)cc1	n	99.5	n	51.0	n	n
CC(C)Oc1ccc(C(=O)NCc2ccco2)cc1	n	70	n	n	n	n
CCCCn1c(NC(=O)c2ccc(Br)o2)c(S(=O)(=O)c2ccccc2)c2nc3ccccc3nc21	n	n	n	83	n	n
CCn1c(SCC(=O)Nc2ccc(C(C)=O)cc2)nc2ccccc21	n	n	n	n	n	n
COc1ccc(NC(=O)CN(c2ccccc2)S(=O)(=O)N(C)C)cc1OC	n	n	n	n	n	n
